# Assay results: PubChem BioAssay (NCATS)
# Several values for one entry are separate records, joined by “and”; a condition that tells them apart may be missing. Identical values can stand only once. Results filed as inconclusive are left out. Entries that show only a call come without a potency. Activity calls are given as the source filed them. Unless noted, calls follow the shape of the full dose curve.
# Assays:
# [1] = Primary qHTS for inhibitors of MERS-S pseudo-typed particle cell entry (AID 1479149); also: nearly all actives have a fitted effect of over 60% in size; also: potency is read from the fitted curve at half-maximal effect
# [2] = Primary qHTS to identify inhibitors of SARS-CoV-2 cell entry (AID 1645846); conditions: activity change, negative = inhibition: at 57.1 µM (top of the series) unless noted; also: nearly all actives have a fitted effect of over 45% in size; also: potency is read from the fitted curve at half-maximal effect
# Summary of the method: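 HEK293 cells stably expressing human ACE2, pre-treated 1 h with compound, then infected with MLV particles pseudotyped with Wuhan-Hu-1 spike (C-terminal 19-aa truncation). Luciferase luminescence after 48 h at 37 °C, normalised to spike PP and bald PP.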
# [3] = Primary qHTS for small molecule stabilizers of the endoplasmic reticulum resident proteome: Secreted ER Calcium Modulated Protein (SERCaMP) assay (AID 1508630; active = well fitted curve in the direction sought with a large enough effect; an effect the other way counts as inactive or inconclusive)
# Summary of the method: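 The SH-SY5Y reporter protocol was run at 3 concentrations up to 38.3 uM (primary) or 11 concentrations (follow-up): 16 h compound, 100 nM thapsigargin for 4 h, then extracellular luciferase luminescence.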
# [4] = target: Cytochrome P450 2D6 (Homo sapiens) (UniProt P10635); test: Cytochrome P450 family 2 subfamily D member 6 (CYP2D6) small molecule antagonists: luciferase biochemical (cell-free) qHTS assay (AID 1645840; active = well fitted curve in the direction sought with a large enough effect in the repeat runs; an effect the other way counts as inactive or inconclusive; also: nearly all actives have a fitted effect of over 55% in size; also: potency is read from the fitted curve at half-maximal effect)
# Chain of Cytochrome P450 2D6 (Homo sapiens) (P10635 whole entry, looked up): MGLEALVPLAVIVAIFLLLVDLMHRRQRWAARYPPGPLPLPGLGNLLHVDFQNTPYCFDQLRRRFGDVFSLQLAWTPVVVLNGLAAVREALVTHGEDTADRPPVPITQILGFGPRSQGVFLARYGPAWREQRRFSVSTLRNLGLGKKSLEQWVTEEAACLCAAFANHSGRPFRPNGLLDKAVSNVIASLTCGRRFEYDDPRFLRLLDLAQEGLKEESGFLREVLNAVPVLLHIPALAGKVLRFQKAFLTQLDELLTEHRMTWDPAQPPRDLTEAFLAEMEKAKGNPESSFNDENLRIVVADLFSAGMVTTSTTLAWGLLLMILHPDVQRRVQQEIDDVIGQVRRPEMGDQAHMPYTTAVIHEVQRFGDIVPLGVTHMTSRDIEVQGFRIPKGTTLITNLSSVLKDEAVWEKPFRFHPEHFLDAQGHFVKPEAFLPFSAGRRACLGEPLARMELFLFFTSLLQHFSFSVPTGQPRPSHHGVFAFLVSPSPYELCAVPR
# Summary of the method: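 P450-Glo CYP2D6 system: proluciferin substrate converted by enzyme to luciferin, read by luminescence proportional to activity. Enzyme-substrate mix with compound 10 min at room temperature, then NADPH regeneration 1 h before detection reagent.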
# [5] = target: Cytochrome P450 2C9 (Homo sapiens) (UniProt P11712); test: Cytochrome P450 family 2 subfamily C member 9 (CYP2C9) small molecule antagonists: luciferase biochemical (cell-free) qHTS assay (AID 1645842; active = well fitted curve in the direction sought with a large enough effect in the repeat runs; an effect the other way counts as inactive or inconclusive; also: nearly all actives have a fitted effect of over 55% in size; also: potency is read from the fitted curve at half-maximal effect)
# Chain of Cytochrome P450 2C9 (Homo sapiens) (P11712 whole entry, looked up): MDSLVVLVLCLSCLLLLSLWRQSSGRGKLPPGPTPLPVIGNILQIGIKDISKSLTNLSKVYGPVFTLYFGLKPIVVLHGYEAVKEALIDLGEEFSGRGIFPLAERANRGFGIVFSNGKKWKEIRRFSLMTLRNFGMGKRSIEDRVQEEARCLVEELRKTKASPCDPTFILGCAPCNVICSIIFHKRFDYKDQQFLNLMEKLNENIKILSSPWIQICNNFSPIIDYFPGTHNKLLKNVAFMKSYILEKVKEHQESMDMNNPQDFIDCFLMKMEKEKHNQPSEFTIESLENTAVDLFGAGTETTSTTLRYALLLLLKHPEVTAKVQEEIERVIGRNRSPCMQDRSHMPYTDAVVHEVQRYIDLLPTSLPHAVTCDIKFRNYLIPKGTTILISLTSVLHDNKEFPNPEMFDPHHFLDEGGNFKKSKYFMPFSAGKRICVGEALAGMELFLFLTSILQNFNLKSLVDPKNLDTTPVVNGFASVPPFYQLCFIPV
# Summary of the method: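 P450-Glo CYP2C9 system: proluciferin substrate with enzyme in mix containing 0.4% BSA, 10 min at room temperature, then NADPH regeneration solution added and incubated 1 h at 37C. Detection reagent stopped reaction; luminescence read after 20 min as RLU.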
# [6] = Primary qHTS for Vero E6 cytotoxicity: counterscreen for inhibitors of SARS-S pseudo-typed particle cell entry (AID 1479150)
# [7] = Confirmatory qHTS for VERO E6 Cytotoxicity Assay: Counterscreen for SARS-CoV-2 CPE Assay (AID 1508605); also: nearly all actives have a fitted effect of over 60% in size
# [8] = Confirmatory qHTS for activators (rescue) of SARS-CoV-2 Cytopathic Effect (CPE) (AID 1508606); also: potency is read from the fitted curve at half-maximal effect; nearly all actives have a fitted effect of over 70% in size
# [9] = Primary qHTS for inhibitors of La Crosse Virus (LACV) - induced cell death in SH-SY5Y cells (AID 1508616; active = well fitted curve in the direction sought with a large enough effect; an effect the other way counts as inactive or inconclusive;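 also: top concentration of the series differs between compounds; higher means more rescue of cells from virus-induced death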)
# Summary of the method: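 Cytopathicity rescue screen: compounds pinned onto SH-SY5Y cells, which are then infected with LACV (MOI 0.01) and held 6 days at 37C. Percent activity is scaled between infected DMSO control and uninfected DMSO control.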
# [10] = A High-Content qHTS Against Drug Library for the Identification of Small Molecules that Inhibit DYT1 Early Onset Primary Dystonia-Associated Cell Pathology (AID 1645839)
# Summary of the method: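 Induced EGFP-delE TorsinA cells are imaged after 48 h of compound treatment. Punctate fusion-protein distribution gives the %pathology value, while nuclei counts flag toxicity. Wild-type EGFP-hTOR1A cells define the normal pattern.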
# [11] = Cytotoxicity counterscreen for inhibitors of SARS-CoV-2 cell entry (AID 1645845); also: nearly all actives have a fitted effect of over 50% in size
# Summary of the method: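 After a 15 min room-temperature ATPLite 1step step, luminescence reflected ATP remaining in HEK293-ACE2 cells exposed to compound for 1 h plus 48 h at 37 C, with percent activity set by cell and no-cell controls.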
structure (smiles),measurement,setting,value
CC(C)C[C@H](NC(=O)[C@H](Cc1ccccc1)NC(=O)c1cnccn1)B(O)O,Potency,[1],inactive
same,"activity change, negative = inhibition",[2],-95.1%
C[C@H]1O[C@@H](O[C@H]2[C@@H](O)C[C@H](O[C@H]3[C@@H](O)C[C@H](O[C@H]4CC[C@@]5(C)[C@H](CC[C@@H]6[C@@H]5CC[C@]5(C)[C@@H](C7=CC(=O)OC7)CC[C@]65O)C4)O[C@@H]3C)O[C@@H]2C)C[C@H](O)[C@@H]1O,Potency,[1],inactive
same,outcome,[3],inactive
same,Potency,[4],inactive
same,Potency,[5],inactive
CCOC(=O)[C@H](CCc1ccccc1)N[C@@H](C)C(=O)N1Cc2cc(OC)c(OC)cc2C[C@H]1C(=O)O,Potency,[1],inactive
same,Potency,[6],inactive
same,"activity change, negative = inhibition",[2],-29.2%
COc1ccccc1OCCNCC(O)COc1cccc2[nH]c3ccccc3c12 (stereo not given),Potency,[6],inactive
same,Potency,[7],inactive
same,Potency,[8],10 µM (active)
same,Potency,[2],22.4 µM (active)
CC(C)(C)CC(C)(C)c1ccc(O)cc1,Potency,[1],inactive
same,Potency,[9],inactive
same,outcome,[3],inactive
same,Potency,[10],inactive
same,Potency,[4],36.6 µM (active)
same,Potency,[5],11.9 µM (active) and 15.5 µM (active)
C[C@H]1[C@H](NC(=O)/C(=N/OC(C)(C)C(=O)O)c2csc(N)n2)C(=O)N1S(=O)(=O)O (stereo in doubt),Potency,[1],inactive
same,Potency,[6],inactive
same,Potency,[2],inactive
CCN(CC)CCNC(=O)c1c(C)[nH]c(/C=C2\C(=O)Nc3ccc(F)cc32)c1C,Potency,[1],11.2 µM (active)
same,Potency,[2],25.1 µM (active)
O=C(C1CCCCC1)N1CC(=O)N2CCc3ccccc3C2C1 (stereo not given),Potency,[1],inactive
same,Potency,[6],inactive
same,Potency,[2],inactive
CC(C)c1c(C(=O)Nc2ccccc2)c(-c2ccccc2)c(-c2ccc(F)cc2)n1CC[C@@H](O)C[C@@H](O)CC(=O)O,Potency,[1],inactive
same,Potency,[11],inactive
same,"activity change, negative = inhibition",[2],-13%
